We go through 29 molecules from PubChem BioAssay.

A short description of assay [1]: kinase inhibitors against Plasmodium liver-stage infection, cell-based, known kinase inhibitor set, luminescence, hepatoma host viability (AID 624392).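 Also: infected cells incubated roughly two days before readout.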 The conditions noted are these: Plasmodium liver stage in hepatoma cells, luciferase luminescence, concentration not given here; liver cell % of control: measured here: host liver cell viability; parasite % of control: stronger effect = lower value.

A short description of assay [2]: liver-stage malaria parasite growth inhibition, primary screen, cell-based, HepG2, luciferase luminescence, HepG2 viability (AID 624349; in the data active = parasite load remaining mostly below about 12%, no sharp cut-off; inactive = mostly above about 10%;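 also: 100% = mean of DMSO negative control wells on the same plate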). To be noted: P. berghei liver stage in HepG2, luciferase luminescence, concentration not given here; parasite load remaining: stronger effect = lower value; viability: measured here: HepG2 viability without parasites.

For orientation: viability means a read-out of living cells in per cent, often relative to untreated cells.

Molecules are shown by their SMILES. Several values for one entry are separate records, joined by “and”; a condition that tells them apart may be missing. Equal values may be shown once. Activity calls are given as the source filed them. Unless noted, no rule for the calls is given here.

As for `CC(C)n1cnc2c(NCc3ccc(S(N)(=O)=O)cc3)nc(NCc3ccc(S(N)(=O)=O)cc3)nc21`, in assay [1], the liver cell % of control was 102% and the parasite % of control is 108% (inactive).

As to `c1ccc2c(-c3ccncc3)c[nH]c2c1`, in assay [2], the parasite load remaining is 30.9% (inactive) and the viability came to 66.5%.

For the molecule `Nc1cc(Nc2ccc(S(N)(=O)=O)cc2)ncn1`, in assay [2], the parasite load remaining was 48.4% (inactive) and the viability came to 133%. Further, in assay [1], the liver cell % of control was found to be 97.7% and the parasite % of control was 145% (inactive).

On to `O=C1NC(=O)C(c2cn(CCCn3ccnc3)c3ccccc23)=C1Nc1ccccc1`, for which, in assay [2], the parasite load remaining was 35% (inactive) and the viability came out at 61.8%.

In the case of `CC(C)n1cnc2c(N(C)c3cccc(Cl)c3)nc(N(CCO)CCO)nc21`, in assay [1], the liver cell % of control is 93.8% and the parasite % of control was 100% (inactive).

As to `CC(C)n1cnc2c(N(Cc3ccccc3)c3cccc(Cl)c3)nc(N(CCN(C)C)Cc3ccccc3)nc21`, in assay [1], the liver cell % of control is 82.6% and the parasite % of control is 9.42% (active).

As to `NC(=O)Nc1sc(-c2ccccc2)cc1C(N)=O`, in assay [2], the parasite load remaining is 55.2% (inactive) and the viability was determined as 90.8%. In assay [1], the liver cell % of control came out at 111% and the parasite % of control is 316% (inactive).

On to `NS(=O)(=O)c1ccc(-c2cccc(C=C3SC(=O)NC3=O)c2)cc1`, for which, in assay [1], the liver cell % of control came to 87.7% and the parasite % of control was 17% (inactive).

Regarding `CC(=O)Nc1ccc(C(C)C(=O)Nc2ncc(C(C)C)s2)cc1` (configuration not stated), in assay [1], the liver cell % of control was 53.4% and 52.2% and 52.5%; the parasite % of control was 136% (inactive) and 128% (inactive) and 133% (inactive).

With `NC1=NC(=O)C(=Cc2cccc(-c3ccc(S(N)(=O)=O)cc3)c2)S1`, in assay [1], the liver cell % of control is 98% and the parasite % of control was 377% (inactive).

As for `CO[C@H]1C[C@@H]2CC[C@@H](C)[C@@](O)(O2)C(=O)C(=O)N2CCCC[C@H]2C(=O)O[C@H](C(C)C[C@H]2CC[C@@H](O)[C@H](OC)C2)CC(=O)[C@H](C)/C=C(\C)[C@@H](O)[C@@H](OC)C(=O)[C@H](C)C[C@H](C)/C=C/C=C/C=C/1C` (some centres not stated), in assay [2], the parasite load remaining was 45.4% (inactive) and the viability stood at 63.2%.

Turning to `Nc1nc(O)c(C2=C3C(=Nc4ccccc43)C(=O)NCC2)[nH]1`, in assay [2], the parasite load remaining is 45.8% (inactive) and the viability was determined as 99.9%.

Take `COc1cc2ncn(-c3cc(OCc4ccc(S(C)(=O)=O)cc4)c(C(N)=O)s3)c2cc1OC`: in assay [2], the parasite load remaining was 30% (inactive) and the viability was determined as 67.4%.

In the case of `CCN1C(=O)CCN(C2CCCC2)c2nc(Nc3ccc(C(=O)NC4CCN(C)CC4)cc3OC)ncc21`, in assay [1], the liver cell % of control was 91.7% and the parasite % of control was 362% (inactive).

As to `O=C(O)c1ccc2c3c1cccc3c(=O)n1c3ccccc3nc21`, in assay [2], the parasite load remaining is 44% (inactive) and the viability was 75.2%.

On to `Cc1cn(-c2cc(C(=O)Nc3ccc(C)c(NC(=O)C(=O)c4c[nH]c5ccccc45)c3)cc(C(F)(F)F)c2)cn1`, for which, in assay [1], the liver cell % of control was determined as 95.9% and the parasite % of control was 102% (inactive).

As to `Cc1ccc(C(=O)Nc2cccc(C(F)(F)F)c2)cc1NC(=O)c1cnnc2ccccc12`, in assay [1], the liver cell % of control came to 104% and the parasite % of control was 44.2% (inactive).

Regarding `COc1cc(NC(=O)c2ccnc(N)c2)cc(C(=O)Nc2cccc(C(F)(F)F)c2)c1`, in assay [1], the liver cell % of control is 96.6% and the parasite % of control was 89.2% (inactive).

Consider `COc1ccc(CNc2nc(NCc3ccc(OC)cc3)c3ncn(C(C)C)c3n2)cc1`, for which, in assay [1], the liver cell % of control turned out to be 107% and the parasite % of control is 168% (inactive).

On to `CCN1CCN(Cc2ccc(NC(=O)c3ccc(C)c(NC(=O)c4cc(-c5ccc(Br)cc5)n[nH]4)c3)cc2C(F)(F)F)CC1`, for which, in assay [1], the liver cell % of control came out at 90.4% and the parasite % of control was 208% (inactive).

In the case of `COc1cc(NC(=O)c2ccc(N)nc2)cc(C(=O)Nc2cccc(C(F)(F)F)c2)c1`, in assay [1], the liver cell % of control turned out to be 97.9% and the parasite % of control is 85% (inactive).

Take `Cc1ccc(C(=O)Nc2cccc(C(F)(F)F)c2)cc1NC(=O)c1c[nH]c2cc(C(F)(F)F)ccc2c1=O`: in assay [1], the liver cell % of control was 97.9% and the parasite % of control is 25.1% (inactive).

On to `C=CC(=O)Nc1cccc(CN2C(=O)N(c3cc(OC)cc(OC)c3)Cc3cnc(NCCCCN(CC)CC)nc32)c1`, for which, in assay [1], the liver cell % of control was 102% and the parasite % of control is 70.3% (active).

As to `NC1=NC(=O)C(=Cc2ccc(-c3ccc(Cl)cc3)o2)S1`, in assay [1], the liver cell % of control turned out to be 97.6% and the parasite % of control is 73.1% (inactive).

For `COc1cc(NC(=O)c2nccnc2N)cc(C(=O)Nc2cccc(C(F)(F)F)c2)c1`, in assay [1], the liver cell % of control came to 97.3% and the parasite % of control is 84.9% (inactive).

In the case of `O=C(Nc1ccc(-c2csc(Nc3cccc(C(F)(F)F)c3)n2)cc1)c1ccccc1`, in assay [1], the liver cell % of control was 106% and the parasite % of control was 69.1% (inactive).

Regarding `Nc1ccc(-c2cnc(N)c(C(=O)c3cccnc3)n2)cn1`, in assay [1], the liver cell % of control turned out to be 97.9% and the parasite % of control is 132% (inactive).

Regarding `CCN1CCN(Cc2ccc(NC(=O)c3ccc(C)c(NC(=O)c4nccn4C)c3)cc2C(F)(F)F)CC1`, in assay [1], the liver cell % of control was 101% and the parasite % of control was 90.4% (inactive).

For `NS(=O)(=O)c1ccc(-c2ccc(C=C3C(=O)c4ccccc4C3=O)o2)cc1`, in assay [1], the liver cell % of control turned out to be 102% and the parasite % of control was 96.4% (inactive).
